This note sets out measurements from PubChem BioAssay (NCATS).

Experiment [1] in a line: Primary qHTS for inhibitors of SARS-S pseudo-typed particle cell entry (AID 1479145). Further: nearly all actives have a fitted effect of over 45% in size. Further: potency means the concentration at half of the fitted maximal effect. On activity change, negative = inhibition: series mostly up to about 57 µM; on the % scale 0 is the no-effect control and ±100 the full control effect. For orientation: In qHTS, concentration-response curves come from the screen itself.
Experiment [2] in a line: Primary qHTS for Huh7 cytotoxicity: counterscreen for inhibitors of MERS-S pseudotyped particle cell entry (AID 1479147).
Experiment [3] is described as follows: Primary qHTS for inhibitors of MERS-S pseudo-typed particle cell entry (AID 1479149). Further: nearly all actives have a fitted effect of over 60% in size. On activity change, negative = inhibition: series mostly up to about 57 µM; on the % scale 0 is the no-effect control and ±100 the full control effect.
Experiment [4] in a line: Primary qHTS for Vero E6 cytotoxicity: counterscreen for inhibitors of SARS-S pseudo-typed particle cell entry (AID 1479150).
Experiment [5] in a line: Confirmatory qHTS for VERO E6 Cytotoxicity Assay: Counterscreen for SARS-CoV-2 CPE Assay (AID 1508605). Further: series mostly up to about 20 µM; on the % scale 0 is the no-effect control and ±100 the full control effect; nearly all actives have a fitted effect of over 60% in size.
Experiment [6] can be described thus: Primary qHTS for inhibitors of La Crosse Virus (LACV) - induced cell death in SH-SY5Y cells (AID 1508616; active means well fitted curve in the direction sought with a large enough effect; an effect the other way counts as inactive or inconclusive;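 further: top concentration of the series differs between compounds; 0% = infected DMSO wells and 100% = uninfected DMSO wells; higher means more rescue of cells from virus-induced death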). Summed up:
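Luminescent ATP readout (ATPLite 1step, 5 min room temperature) measured rescue from LACV-induced death after 6 days of infection at 0.01 MOI; normalized to infected DMSO wells and uninfected DMSO wells.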

The target in experiment [7] is Calcium and integrin-binding protein 1 (Homo sapiens) (UniProt Q99828). The experiment can be described thus: Primary qHTS for Identification of Calcium Integrin Binding Protein 1 (CIB1) Competitor (AID 1508620; active means well fitted curve in the direction sought with a large enough effect; an effect the other way counts as inactive or inconclusive;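 further: GST tagged CIB1 binding a fluorescein labelled alphaIIb integrin peptide tracer; top concentration of the series differs between compounds; on the % scale 0 is the no-effect control and ±100 the full control effect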). Summed up:
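Fluorescence polarization competition: CIB1-GST (1 uM final) preincubated with compound 15 min at room temperature, then FITC-labeled alphaIIb peptide (100 nM final) added for another 15 min. Polarization read at Ex 480/Em 540.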

Experiment [8] in a line: A High-Content qHTS Against Drug Library for the Identification of Small Molecules that Inhibit DYT1 Early Onset Primary Dystonia-Associated Cell Pathology (AID 1645839). Further: series mostly up to about 46 µM. In a few lines:
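Readout: %pathology, the punctate EGFP-TorsinA distribution from imaging, as the primary channel and cell count as the toxicity counterscreen. HEK293 Flp-In cells expressing delE TorsinA were induced with tetracycline and treated with compound for 48 h.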

Inconclusive results are not listed. Unmarked numbers belong to inactive results. Activity calls are given as the source filed them. Unless noted, the call rests on the fitted dose curve.

Sequence of Calcium and integrin-binding protein 1 (Homo sapiens) (Q99828 whole entry, looked up): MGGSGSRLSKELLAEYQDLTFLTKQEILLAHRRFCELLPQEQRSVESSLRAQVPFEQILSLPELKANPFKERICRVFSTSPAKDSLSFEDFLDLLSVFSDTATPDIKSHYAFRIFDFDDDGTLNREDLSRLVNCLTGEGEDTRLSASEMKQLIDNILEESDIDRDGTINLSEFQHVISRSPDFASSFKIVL

For `O=C(OC1C[C@H]2CC[C@@H](C1)[N+]21CCCC1)C(O)(c1ccccc1)c1ccccc1` (some centres not stated), the Potency entry in experiment [1], in experiment [2], in experiment [3] and in experiment [4] was “inactive” throughout.

On to `CN(C)c1nc(N(C)C)nc(N(C)C)n1`, for which the Potency entry in experiment [1], in experiment [2], in experiment [3] and in experiment [4] was “inactive” each time.

Consider `N[C@@H]1CONC1=O`, for which the Potency entry in experiment [1], in experiment [2], in experiment [3] and in experiment [4] was “inactive” throughout.

As to `CC(C)(O)c1ccccc1CC[C@@H](SCC1(CC(=O)O)CC1)c1cccc(/C=C/c2ccc3ccc(Cl)cc3n2)c1`, the Potency entry in experiment [1], in experiment [2], in experiment [3] and in experiment [4] was “inactive” throughout.

As for `NC(=Nc1ccccc1)Nc1ccccc1`, the Potency entry in experiment [1], in experiment [2], in experiment [3] and in experiment [4] was “inactive” throughout.

For `CCCCOCCOCCOCc1cc2c(cc1CCC)OCO2`, the Potency entry in experiment [1], in experiment [2], in experiment [3] and in experiment [4] was “inactive” throughout.

For `C[C@](N)(Cc1ccc(O)c(O)c1)C(=O)O`, the Potency entry in experiment [1], in experiment [2], in experiment [3] and in experiment [4] was “inactive” each time.

With `CC1=C(C(=O)O)N2C(=O)[C@@H](NC(=O)[C@H](N)c3ccccc3)[C@H]2SC1`, the Potency result in experiment [1], in experiment [2], in experiment [3] and in experiment [4] was “inactive” throughout.

Regarding `Cc1cn[nH]c1`, the Potency entry in experiment [1], in experiment [2], in experiment [3] and in experiment [4] was “inactive” in each case.

With `CC(C)(C)C(=O)OCOP(=O)(COCCn1cnc2c(N)ncnc21)OCOC(=O)C(C)(C)C`, the Potency result in experiment [1], in experiment [2], in experiment [3] and in experiment [4] was “inactive” in each case.

For the compound `O=C(NCCN1CCOCC1)c1ccc(Cl)cc1`, the Potency result in experiment [1], in experiment [2], in experiment [3] and in experiment [4] was “inactive” in each case.

For the compound `CC(S)C(=O)NCC(=O)O` (configuration not stated), the Potency entry in experiment [1], in experiment [2], in experiment [3] and in experiment [4] was “inactive” in each case.

Turning to `Cc1ccc2c(n1)Oc1ccc(C(C)C(=O)OCC(=O)N(C)C)cc1C2` (configuration not stated), the Potency entry in experiment [1], in experiment [2], in experiment [3] and in experiment [4] was “inactive” in each case.

Consider `COC(=O)[C@@H]1CC2=CC(=O)CC[C@]2(C)[C@@]23O[C@@H]2C[C@@]2(C)[C@@H](CC[C@@]24CCC(=O)O4)[C@H]13`, for which the Potency result in experiment [1], in experiment [2], in experiment [3] and in experiment [4] was “inactive” throughout.

Take `O=C(O)CCNC(=O)c1ccc(N=Nc2ccc(O)c(C(=O)O)c2)cc1`: the Potency result in experiment [1], in experiment [2], in experiment [3] and in experiment [4] was “inactive” in each case.

`c1cnc2cc3c(cc2n1)C1CNCC3C1`: the Potency result in experiment [1], in experiment [2], in experiment [3] and in experiment [4] was “inactive” in each case.

As to `CC1=C(C(=O)O)N2C(=O)[C@@H](NC(=O)[C@H](N)c3ccc(O)cc3)[C@H]2SC1`, the Potency result in experiment [1], in experiment [2], in experiment [3] and in experiment [4] was “inactive” throughout.

For `NS(=O)(=O)c1cc2c(cc1Cl)NC=NS2(=O)=O`, the Potency entry in experiment [1], in experiment [2], in experiment [3] and in experiment [4] was “inactive” each time.

In the case of `O=NN(CCCl)C(=O)NCCCl`, the Potency result in experiment [1], in experiment [2], in experiment [3] and in experiment [4] was “inactive” in each case.

With `NCCC(O)(P(=O)(O)O)P(=O)(O)O`, the Potency result in experiment [1], in experiment [2], in experiment [3] and in experiment [4] was “inactive” in each case.

Regarding `CCCNC(=O)NS(=O)(=O)c1ccc(Cl)cc1`, the Potency result in experiment [1], in experiment [2], in experiment [3] and in experiment [4] was “inactive” each time.

In the case of `C[n+]1ccccc1/C=N/O`, the Potency entry in experiment [1], in experiment [2], in experiment [3] and in experiment [4] was “inactive” throughout.

`N[C@@H](C(=O)N[C@@H]1C(=O)N2C(C(=O)O)=C(Cl)CS[C@H]12)c1ccccc1`: the activity change, negative = inhibition in experiment [1] is -16.1% [at 11.4 µM]. In addition, the outcome in experiment [2], in experiment [3] and in experiment [4] was “inactive [at 11.4 µM]” each time.

Consider `CCCN(CCC)CCc1cccc2c1CC(=O)N2`, for which the Potency entry in experiment [1], in experiment [2], in experiment [3] and in experiment [4] was “inactive” in each case.

`NC(=O)NO`: the Potency entry in experiment [1], in experiment [2], in experiment [3] and in experiment [4] was “inactive” throughout.

Take `CNC1(C)C2CCC(C2)C1(C)C` (configuration not stated): the Potency entry in experiment [1], in experiment [2], in experiment [3] and in experiment [4] was “inactive” in each case.

Turning to `Oc1ccc(C2CNCCc3c2cc(O)c(O)c3Cl)cc1` (configuration not stated), the Potency entry in experiment [1], in experiment [2], in experiment [3] and in experiment [4] was “inactive” throughout.

On to `COc1cc(Cc2cnc(N)nc2N)cc(OC)c1OC`, for which the Potency result in experiment [1], in experiment [2], in experiment [3] and in experiment [4] was “inactive” throughout.

With `CCOC(=O)[C@H](CCc1ccccc1)N[C@@H](C)C(=O)N1Cc2ccccc2C[C@H]1C(=O)O`, the Potency result in experiment [1], in experiment [2], in experiment [3] and in experiment [4] was “inactive” each time.

Take `O=c1[nH]cnc2c1ncn2[C@H]1CC[C@@H](CO)O1`: the Potency result in experiment [1], in experiment [2], in experiment [3] and in experiment [4] was “inactive” in each case.

For the compound `Cc1ccc(-c2cc(C(F)(F)F)nn2-c2ccc(S(N)(=O)=O)cc2)cc1`, in experiment [5], the Potency entry was “inactive”.

As for `CN(C)[C@@H]1C(=O)C(C(N)=O)=C(O)[C@@]2(O)C(=O)C3=C(O)c4c(O)cccc4[C@@](C)(O)[C@H]3C[C@@H]12`, the Potency result in experiment [1], in experiment [2], in experiment [3], in experiment [4], in experiment [6] and in experiment [7] was “inactive” throughout. Moreover, the Potency entry in experiment [8] was “inactive”.

`COC(=O)C1=C(C)NC(C)=C(C(=O)OCC(C)C)C1c1ccccc1[N+](=O)[O-]` (configuration not stated): the Potency in experiment [1] was 35.5 µM (active). Besides, the Potency result in experiment [4] was “inactive”.

Regarding `O[C@@H](c1cc(C(F)(F)F)nc2c(C(F)(F)F)cccc12)[C@H]1CCCCN1`, the Potency entry in experiment [1] and in experiment [3] was “inactive” throughout.

Consider `Cc1oncc1C(=O)Nc1ccc(C(F)(F)F)cc1`, for which the Potency entry in experiment [1] and in experiment [3] was “inactive” in each case.

Regarding `CC(=O)O[C@]1(C(C)=O)CC[C@H]2[C@@H]3C=C(C)C4=CC(=O)CC[C@]4(C)[C@H]3CC[C@@]21C`, the Potency result in experiment [1], in experiment [2] and in experiment [4] was “inactive” throughout.
